AC50 and activity, negative = inhibition data for 61 molecules are collected here from PubChem BioAssay AID1851 (National Center for Advancing Translational Sciences (NCATS), 2009).

In all, about 16,000 compounds went through this assay and about 5,800 (36%) were called active. Roughly 23% stayed inconclusive and do not appear here. This is one part of the list. A number with no mark means an inactive call. Calls come from the whole dose curve; as a rule, active = well fitted curve in the direction sought with a large enough effect; inconclusive = small, poorly fitted or top-dose-only effect, or effect the other way; inactive = no such curve, though single readings can be large or run the other way.
% is set by controls: 0 for no effect and ±100 for the full control effect.

Cytochrome P450 2C19 (Homo sapiens), sequence (P33261 whole entry, looked up): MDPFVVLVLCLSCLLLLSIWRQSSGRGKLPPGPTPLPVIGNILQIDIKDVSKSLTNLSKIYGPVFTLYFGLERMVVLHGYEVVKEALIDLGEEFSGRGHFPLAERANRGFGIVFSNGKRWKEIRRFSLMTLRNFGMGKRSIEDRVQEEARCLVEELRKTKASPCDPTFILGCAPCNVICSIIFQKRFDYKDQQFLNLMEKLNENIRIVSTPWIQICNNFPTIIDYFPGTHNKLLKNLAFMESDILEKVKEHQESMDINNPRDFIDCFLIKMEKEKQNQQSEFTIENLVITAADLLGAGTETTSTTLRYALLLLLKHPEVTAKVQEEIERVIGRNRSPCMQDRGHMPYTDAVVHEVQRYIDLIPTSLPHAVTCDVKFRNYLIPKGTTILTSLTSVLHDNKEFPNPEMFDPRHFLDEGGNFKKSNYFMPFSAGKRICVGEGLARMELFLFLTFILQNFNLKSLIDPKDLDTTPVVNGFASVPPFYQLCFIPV

This test concerns the target Cytochrome P450 2C19 (Homo sapiens) (UniProt P33261). As to the kind of experiment: Cytochrome panel assay with activity outcomes. Conditions: recombinant CYP, pro-luciferin dealkylation, luminescence, p450-cyp2c19; series mostly up to 57.1 µM.
In the case of `Cc1nnc(SCC(=O)N2CC(=O)Nc3ccccc32)n1Cc1ccccc1`, the AC50 result is “inactive”.

In the case of `CC(=O)OC[C@@H]1O[C@@H](O/N=C2/C[C@@H](O)[C@@H](O)[C@@H]3[C@@H]4C(=O)N([C@@H](C)c5ccccc5)C(=O)[C@H]4CC[C@@H]23)[C@H](OC(C)=O)[C@H](OC(C)=O)[C@@H]1OC(C)=O`, the activity, negative = inhibition was 23% [at 11.4 µM]. In the case of `CCCC(=O)Nc1c2c(nn1-c1ccc(C)cc1C)CSC2`, the AC50 was 8.91 µM (active). The same measure, in the same setting: in the case of `COc1ccc(Nc2cc(=O)n(C3CCCCC3)c(=O)[nH]2)c(OC)c1` it was 10 µM (active). As to `O=C(Nc1ccccc1)N1CC2(CCN(C(=O)c3cc(C(F)(F)F)cc(C(F)(F)F)c3)CC2)C1`, the AC50 entry is “inactive”. On the same count and under the same terms, in the case of `Cc1ccc(Nc2c([N+](=O)[O-])ccc3c2=NC2(CCCCC2)N=3)cc1` it was 2.82 µM (active); in that of `Cn1cccc1C(=O)N1CCC2(CCCN(c3ccccc3)C2)CC1`, 7.94 µM (active).

For `FC(F)(F)c1cc(CN2CC3(CCNCC3)C2)cc(C(F)(F)F)c1`, the AC50 entry is “inactive”. For the molecule `CCCC(=O)Nc1nc(-c2ccc3c(c2)CCN3S(C)(=O)=O)cs1`, the AC50 result is “inactive”. In the case of `CN(Cc1ccccc1)C(=O)CC(c1ccccc1)c1cc(Cl)ccc1O` (stereo unspecified), the AC50 is 1.78 µM (active). For the molecule `c1ccn(-c2ccc(N3CCOCC3)cc2)c1`, the AC50 result was “inactive”. Regarding `COC(=O)COc1ccc(/C=C2/SC(=O)N(CC(=O)N3CCCC3)C2=O)cc1Br`, the AC50 result was “inactive”. Regarding `c1cc(CNCCCN2CCOCC2)ccn1`, the AC50 is 7.94 µM (active). On to `CCCCN(C(=O)Nc1ccc(OCC)cc1)C1CCN(C(C)=O)CC1`, for which the AC50 result was “inactive”. The same measure, in the same setting: in the case of `O=c1ccc2cc(O)c(O)cc2o1` it was “inactive”; in that of `CCCCSc1nnc(-c2ccc(C)cc2)n1C`, 14.1 µM (active); in that of `O=C(CCCCn1c(=S)[nH]c2ccsc2c1=O)NCc1ccco1`, 14.1 µM (active). On the same count and under the same terms, in the case of `CC[C@](N)(CCC(=O)O)C(=O)O` it was “inactive”. As to `Cc1cc2cc3c(C)cc(=O)oc3c(C)c2o1`, the activity, negative = inhibition is 7.53% [at 25.6 µM].

In the case of `Oc1[nH]c2ccccc2c1/C=N/c1nccs1`, the AC50 was 14.1 µM (active).

Consider `NCCSSCCN`, for which the AC50 result was “inactive”. Regarding `CN(C)c1ncc2nc(-c3cccs3)c(=O)n(-c3ccccc3)c2n1`, the AC50 entry is “inactive”.

`N#Cc1ccc(CN2CC3(CCN(C(=O)c4cccc(F)c4)CC3)C2)cc1`: the AC50 is 2 µM (active). Take `CCn1c(=O)cc(SCC(=O)N2CCN(C(=O)c3ccco3)CC2)c2ccccc21`: the AC50 result was “inactive”. As to `CCN(CC)S(=O)(=O)c1ccc(NC(=O)COC(=O)c2ccc(Br)o2)cc1`, the AC50 was 11.2 µM (active).

As for `CSc1nc(N)c2ncn([C@@H]3O[C@@H](COP(=O)(O)OP(=O)(O)O)[C@@H](O)[C@H]3O)c2n1`, the AC50 entry is “inactive”. Same read-out and setting: in the case of `N.N.O=C(O)C1(C(=O)O)CCC1.[Pt]` it was 3.98 µM (active).

On to `CC(C)(CN)CN`, for which the activity, negative = inhibition is 26.4% [at 11.4 µM]. `CC(=O)c1ccc(S(=O)(=O)NC(=O)NC2CCCCC2)cc1`: the AC50 entry is “inactive”. Consider `Cc1c(C(=O)NN2CCOCC2)nn(-c2ccc(Cl)cc2Cl)c1-c1ccc(I)cc1`, for which the AC50 is 7.94 µM (active). On the same count and under the same terms, in the case of `O=C(N/N=C/c1cccc(Oc2ccccc2)c1)c1cccc(Br)c1` it was 2.24 µM (active). Turning to `O=C(NCc1cccs1)C1CCN(S(=O)(=O)c2cccc3nsnc23)CC1`, the AC50 result was “inactive”.

On to `CO/N=C\c1ccc(C(=O)N2[C@H](c3ccc(C)cc3)[C@@H](C)CC[C@H]2C(=O)OC)cc1`, for which the activity, negative = inhibition was -39.6% [at 11.4 µM]. `FC(F)(F)c1nc(-c2ccncc2)ncc1-c1nnnn1-c1ccccc1`: the AC50 was 0.0224 µM (active). Regarding `O=C1CC(c2ccccc2)Cc2nc(N3CCc4ccccc4C3)ncc21` (stereo unspecified), the concentration at half-maximal activity (AC50) is 3.98 µM (active). Same read-out and setting: in the case of `CS(=O)(=O)Nc1cccc(-c2cncnc2Nc2ccc(F)cc2)c1` it was “inactive”. Turning to `FC(F)(F)c1cccc(NC(=S)Nc2ccc(Cl)cc2Cl)c1`, the half-maximal activity concentration (AC50) is 0.282 µM (active). As to `c1nc(NCCc2cnc[nH]2)c2[nH]cnc2n1`, the activity, negative = inhibition was -12.5% [at 11.4 µM]. For `OC1CC2CC[C@H](C1)N2CCCN1c2ccccc2Sc2ccc(Cl)cc21` (stereo partly specified), the activity, negative = inhibition was -19.5% [at 11.4 µM].

As for `CC1=C/C(=C(/c2ccc(O)c(C)c2)c2ccccc2C(=O)O)C=CC1=O`, the AC50 is 0.00316 µM (active). On to `Oc1cc2c(cc1O)[C@H](c1ccccc1)CNCC2`, for which the AC50 result is “inactive”. Still for that read-out and setting: in the case of `Cc1cc2nc(SCCOC(=O)Nc3ccc(Cl)cc3)nc(C)c2cc1C` it was 0.794 µM (active).

For `C[C@H]1CC(C)(C)C[C@@](OCCN2CCCCC2)(c2ccccc2)C1`, the activity, negative = inhibition is -2.08% [at 11.4 µM].

For the molecule `COC(=O)c1cc(OC)c(OC)cc1NC(=S)N1CCCCC1`, the AC50 was 6.31 µM (active). Still for that read-out and setting: in the case of `CC(C)OC(=O)/C(=C\C=C\c1ccccc1)NC(=O)c1ccccc1` it was “inactive”. The same measure, in the same setting: in the case of `CNC(=S)NNC(=O)COc1ccccc1C` it was “inactive”; in that of `CN(C)C(=O)c1ccc(-c2cncnc2Nc2ccccc2)cc1`, “inactive”. Consider `Cc1cc(NC(=O)C2=C(O)c3ccccc3S(=O)(=O)N2C)no1`, for which the AC50 entry is “inactive”.

As for `Cc1ccc(S(=O)(=O)N(C)c2cc(S(=O)(=O)N3CCC(C)CC3)c(C)cc2C)cc1`, the concentration at half-maximal activity (AC50) is 3.16 µM (active). Regarding `CCOC(=O)C1=C(O)/C(=C/c2cc(OC)c(OC)c(OC)c2)N=C1C`, the AC50 result is “inactive”.

Turning to `COC(=O)C/C=C1\c2ccccc2[C@H](OC)[C@H]1C`, the activity, negative = inhibition was 23.9% [at 11.4 µM].

Regarding `Cc1cc(/C=N/n2cnnc2)c(C)n1-c1ccc(OCc2ccccc2F)cc1`, the AC50 was 2 µM (active). The same measure, in the same setting: under `O=C1CC(N2CCN(CCc3ccccn3)CC2)C(=O)N1c1ccc(Cl)cc1` (stereo unspecified) stands 8.91 µM (active). Still for that read-out and setting: in the case of `O=C(CCc1nc2ccccc2c(=O)[nH]1)OCC(=O)N1CCN(S(=O)(=O)c2ccccc2)CC1` it was “inactive”; in that of `O=C1/C(=C\c2ccccn2)SC(=S)N1Nc1ncc(C(F)(F)F)cc1Cl`, 7.94 µM (active); in that of `COC(=O)[C@@]1(Cc2ccc(OC)cc2)[C@@H]2[C@@H](CC(=O)[C@H]2CC(=O)C(=O)N(C)C)CN1C(=O)c1ccccc1`, “inactive”. With `CCOC(=O)c1ccccc1Oc1c(F)c(F)nc(NCCO)c1F`, the half-maximal activity concentration (AC50) was 2.51 µM (active). `N#C/C(=C\c1ccc(O)c(O)c1)C(=O)c1ccc(O)c(O)c1`: the AC50 result is “inactive”. As for `COC(=O)N1CCC2(CC1)CN(c1ccc(-c3ccccc3)cc1)C2`, the AC50 entry was “inactive”. As for `CN1CCN(CCCBr)CC1`, the activity, negative = inhibition is 39.1% [at 11.4 µM]. As for `C=CCn1c(=O)c2c(nc(-c3ccc(S(=O)(=O)O)cc3)n2C)n(C)c1=O`, the AC50 result was “inactive”.
